TbPYK inhibitor = qHTS of Trypanosoma Brucei Inhibitors; TbPYK enzyme, Kinase-Glo Plus ATP luminescence, 45 min; Potency, µM (highest dose often 76.8 µM), hits mostly inhibitors; 410,000 compounds, 0.12% hits; AID 624173, 2012; further: nearly all actives have a fitted effect of over 50% in size
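In this concentration-response screen, enzyme-free wells defined baseline while DMSO plates tracked drift. Each reaction combined TbPYK, substrate, compound and 130 uM ADP for 45 min at room temperature. Kinase-Glo Plus luminescence gave the signal.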
Giardia FBPA inh-1 = qHTS Assay for Inhibitors of Fructose-1,6-bisphosphate Aldolase from Giardia Lamblia; A8B2U2; purified Giardia FBPA; Potency, µM (top dose mostly 59.6 µM), hits mostly inhibitors; 290,000 compounds, 0.71% hits; AID 2451, 2010; further: nearly all actives have a fitted effect of over 55% in size
Target sequence (A8B2U2 whole entry, looked up): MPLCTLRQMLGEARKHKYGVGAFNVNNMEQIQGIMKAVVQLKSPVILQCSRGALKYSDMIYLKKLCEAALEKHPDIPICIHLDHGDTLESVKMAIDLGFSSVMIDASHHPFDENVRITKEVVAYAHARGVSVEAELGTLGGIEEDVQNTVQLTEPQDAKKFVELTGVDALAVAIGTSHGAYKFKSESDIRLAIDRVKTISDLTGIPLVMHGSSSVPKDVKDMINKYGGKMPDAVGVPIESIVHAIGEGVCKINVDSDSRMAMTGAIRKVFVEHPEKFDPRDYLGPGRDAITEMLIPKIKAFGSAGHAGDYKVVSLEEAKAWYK
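Giardia FBPA (40 nM reagent) was preincubated 10 min at RT with compound (up to 57.5 uM final), then substrate plus GAPDH/TPI/NAD/arsenate coupling system with diaphorase/resazurin was added; resorufin fluorescence (525/598 nm) was read after 20 min.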
RE007 growth inh = qHTS Assay for Inhibitors of the HIV-1 protein Vpr; 360,000 compounds, 0.21% hits; Potency, µM (series often up to 92.2 µM), hits mostly inhibitors; S. pombe RE007 Vpr strain, BacTiter-Glo ATP luminescence, 24 h; active means well fitted falling curve with a large enough effect; inconclusive means small, poorly fitted or top-dose-only effect; inactive means no such curve, though single readings can be large or run the other way; further: nearly all actives have a fitted effect of over 50% in size
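Fission yeast RE007 carrying one integrated HIV-1 vpr copy, seeded at OD 0.01 in PMG+AL medium with 23 nL pinned compound. Grown 24 h at 30 degrees; viability read by BacTiter-Glo luminescence after 5 min.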
LmPK inhibitor = qHTS Assay for Inhibitors of Leishmania Mexicana Pyruvate Kinase (LmPK) | purified LmPK, Kinase-Glo ATP luminescence, 1 h | Potency, µM (doses to about 57.5 µM), most hits filed as inhibitors | 290,000 compounds, 0.37% hits
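qHTS format; LmPK 0.1 nM; substrates PEP 0.5 mM and ADP 0.1 mM. One-hour room-temperature incubation, then coupled luciferase luminescence; 0.5 nM enzyme wells mark activation.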
Giardia growth = qHTS Assay for Inhibitors of Fructose-1,6-bisphosphate Aldolase from Giardia Lamblia: Giardia lamblia growth inhibition. Giardia lamblia trophozoite growth inhibition. AID 2785, 2010. 1,500 compounds, 5% hits. shares compounds with Giardia FBPA inh-1. Potency, µM (highest dose often 57.5 µM), hits mostly inhibitors;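 further: trophozoites exposed to compound for 48 h at 37 °C; nearly all actives have a fitted effect of over 70% in size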
Mammal cell tox = qHTS Assay for Inhibitors of Fructose-1,6-bisphosphate Aldolase from Giardia Lamblia: Mammalian cellular toxicity | Potency, µM (series often up to 57.5 µM), most hits filed as inhibitors | shares compounds with Giardia FBPA inh-1 | mammalian cell viability counter-screen, qHTS | 1,500 compounds, 4% hits | AID 2786, 2010;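 further: Chinese hamster ovary cells used as mammalian cytotoxicity surrogate; viability measured as cellular ATP by luminescence; compound exposure lasted 48 h before reading; nearly all actives have a fitted effect of over 60% in size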
Giardia FBPA inh-2 = qHTS Assay for Inhibitors of Fructose-1,6-bisphosphate Aldolase from Giardia Lamblia: Primary screen confirmation; shares compounds with Giardia FBPA inh-1; AID 2787, 2010; Potency, µM (top dose mostly 57.5 µM), actives largely listed as inhibitors; purified Giardia aldolase enzyme activity, qHTS; 1,500 compounds, 5% hits; further: nearly all actives have a fitted effect of over 45% in size
Rabbit FBPA inh = qHTS Assay for Inhibitors of Fructose-1,6-bisphosphate Aldolase from Giardia Lamblia: Rabbit FBPA Selectivity; shares compounds with Giardia FBPA inh-1; Rabbit muscle FBPA enzyme inhibition, selectivity counter-screen; Potency, µM (doses to about 57.5 µM), actives largely listed as inhibitors; 1,500 compounds, 4% hits; further: nearly all actives have a fitted effect of over 60% in size
Target sequence (P00883 whole entry, looked up): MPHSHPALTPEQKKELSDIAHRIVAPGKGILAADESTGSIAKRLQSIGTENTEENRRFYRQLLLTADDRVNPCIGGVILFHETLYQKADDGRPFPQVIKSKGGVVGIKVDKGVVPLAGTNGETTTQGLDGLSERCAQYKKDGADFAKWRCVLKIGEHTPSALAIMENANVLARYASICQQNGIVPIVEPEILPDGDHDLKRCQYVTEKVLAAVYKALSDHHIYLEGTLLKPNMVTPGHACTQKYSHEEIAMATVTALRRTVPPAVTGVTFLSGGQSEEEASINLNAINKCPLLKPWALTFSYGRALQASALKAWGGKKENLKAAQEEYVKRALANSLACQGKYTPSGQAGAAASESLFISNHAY
GAPDH counter = qHTS Assay for Inhibitors of Fructose-1,6-bisphosphate Aldolase from Giardia Lamblia: Coupling assay counterscreen confirmation; shares compounds with Giardia FBPA inh-1; GAPDH coupling enzyme counterscreen, biochemical, qHTS; Potency, µM (top dose mostly 57.5 µM), hits mostly inhibitors; 1,500 compounds, 6% hits; further: nearly all actives have a fitted effect of over 55% in size
Hits are given with their value; i = inactive; ? = inconclusive; nt = no result shown; [ ] = dose if it differs, or a comment. The list is not random: actives were taken first. Their share in the collection is about 0.95%. Unless noted, the call rests on the fitted dose curve; in most records, active means well fitted curve in the direction sought with a large enough effect; inconclusive means small, poorly fitted or top-dose-only effect, or another doubt; inactive means no such curve, though single readings can be large; an effect the other way counts as inactive or inconclusive.

SMILES	TbPYK inhibitor	Giardia FBPA inh-1	RE007 growth inh	LmPK inhibitor	Giardia growth	Mammal cell tox	Giardia FBPA inh-2	Rabbit FBPA inh	GAPDH counter
O=C(O)Cn1c2ccccc2c2ccccc21	i	i	i	i	nt	nt	nt	nt	nt
O=C(NCCCCN1CCOCC1)c1cc2ccccc2o1	nt	i	nt	nt	nt	nt	nt	nt	nt
COC/C=C/C1=CC2=CC(=O)C(C)(OC(=O)c3cnc4ccccc4n3)C(=O)C2=CN1Cc1ccccc1 (stereo not given)	i	2.23µM	i	i[11.5 µM]	i	i	?	?	25.1µM
O=C(N/N=C/C=C\c1ccco1)c1ccccn1	i	?	i	i	nt	nt	nt	nt	nt
Cc1ccc(N2C(=O)CC(Sc3ncn[nH]3)C2=O)cc1C (stereo not given)	i	17.7µM	?	i	i	i	i	i	i
Cc1ccc(C(=O)Nc2nnc(-c3ccncc3)o2)cc1	i	14µM	i	i	i	i	i	i	i
O=C(CCc1ccccc1)NNC(=O)c1ccccn1	i	18µM	i	i	11µM	?	i	i	i
[O-]/C(=C(\C(=S)Nc1cccc2ccccc12)[n+]1ccccc1)c1cccs1	i	?	i	i	nt	nt	nt	nt	nt
CCOC(=O)c1cc(C)n(CC2CCC(C(=O)Nc3ccccc3OC)CC2)c1C (stereo not given)	i	nt	nt	nt	nt	nt	nt	nt	nt
Cn1c(O)c(C(c2ccccn2)c2c(O)n(C)c(=S)[nH]c2=O)c(=O)[nH]c1=S	i	18µM	i	i	i	i	i	i	i
COc1ccccc1C(=O)N1CCCCC1CCN1CCOCC1 (stereo not given)	i	nt	nt	nt	nt	nt	nt	nt	nt
COc1cc(OC)c(OC)cc1/C=C/c1cc(C(=O)O)c2ccccc2n1	i	i	i	i	nt	nt	nt	nt	nt
Cc1[nH][nH]c(=O)c1C(c1ccc(-c2ccc(F)cc2)o1)c1c(C)[nH][nH]c1=O	i	?	i	i	nt	nt	nt	nt	nt
C=CCc1cc(C)ccc1OCCOCCN1CCN(C)CC1	i	16µM	i	i	i	i	i	i	i
CCc1ccccc1NC(=O)c1nnn(CC(=O)Nc2c(C)cc(C)cc2C)c1N	i	nt	nt	nt	nt	nt	nt	nt	nt
COc1cc(S(=O)(=O)NCCCN2CCOCC2)ccc1-n1cnnn1	i	?	i	i	nt	nt	nt	nt	nt
CCN(CC)S(=O)(=O)c1ccc(C)c(NC(=O)CNCCN(C(C)C)C(C)C)c1	i	14µM	i	i	i	i	i	i	i
O=C(Nc1cccc(F)c1)N1CCC2(CC1)CCN(C(=O)c1ccco1)CC2	i	i	nt	nt	nt	nt	nt	nt	nt
CC(=O)c1cccc(NC(=S)N2CCc3ccccc32)c1	i	25µM	i	i	i	i	i	i	i
O=C(/C=C/Nc1ccc(F)c(F)c1)c1cccs1	i	i	i	i	nt	nt	nt	nt	nt
CCN1CCN(CC(=O)Nc2c(OC)cccc2OC)CC1	i	13µM	i	i	i[10.4 µM]	i	i	i	i
CCc1ccccc1Nc1sc(C(=O)c2cccc(OC)c2)c(N)c1S(=O)(=O)c1ccccc1	i	nt	nt	nt	nt	nt	nt	nt	nt
CCOC(=O)C1CCCN(C/C=C/c2ccccc2)C1 (stereo not given)	i	16µM	i	i	i	i	i	i	i
CCN1CCN(CC(=O)Nc2cc(C(F)(F)F)ccc2OCCOC)CC1	i	6.3µM	i	i	i	i	i	i	i
O=C1C(SCCO)=C(SCCO)C(=O)c2ccccc21	3.98µM	0.889µM	i	nt	?	11.2µM	6.31µM	?	3.98µM
SMILES	TbPYK inhibitor	Giardia FBPA inh-1	RE007 growth inh	LmPK inhibitor	Giardia growth	Mammal cell tox	Giardia FBPA inh-2	Rabbit FBPA inh	GAPDH counter
O=C(O)Cn1c2c(c3ccccc31)CSc1ccc(Cl)cc1-2	i	7.08µM	i	i	i[10.4 µM]	i	i	i	i
Cc1ccc(OCCCn2ccnc2)c(Br)c1	i	18µM	i	i	i[10.4 µM]	i	i	i	i
CC(N)=Nc1ccc([N+](=O)[O-])cc1	i	i	i	i	nt	nt	nt	nt	nt
Cc1ccc(C(=O)NNC(=S)NC(=O)c2ccc(Cl)cc2Cl)cc1	i	?	i	i	i	?	i	i	i
CCNc1ncc2nc(-c3cc(F)cc(F)c3)c(=O)n(-c3ccccc3)c2n1	i	i	nt	nt	nt	nt	nt	nt	nt
O=C1CC(N2CCN(c3ccccc3O)CC2)C(=O)N1Cc1ccccc1 (stereo not given)	i	i	i	i	nt	nt	nt	nt	nt
O=C(c1ccccc1)n1nc(-c2ccco2)nc1NCc1ccccc1Cl	i	nt	nt	nt	nt	nt	nt	nt	nt
Cc1ccc(C(=O)COC(=O)c2cccs2)cc1	i	i	i	?	nt	nt	nt	nt	nt
Cc1ccc(NC(=O)CN2CCN(Cc3ccccc3)CC2)cc1	i	i	i	i	nt	nt	nt	nt	nt
S=C(NCCc1ccccc1)Nc1c(Cl)cccc1Cl	i	9.98µM	i	i	i	i	?	?	?
CC(=O)c1c(C)nc(-c2ccc(Cl)cc2)nc1N	i	5µM	i	i	i	i	i	i	i
COC1=C(Nc2ccccc2OC)C(=O)c2ccccc2C1=O	i	?	i	i	nt	nt	nt	nt	nt
CCN1CCOC(=O)C1CC(=O)Nc1cc(Cl)ccc1C (stereo not given)	i	nt	nt	nt	nt	nt	nt	nt	nt
CCc1ccc2nc(N(CCN(CC)CC)C(=O)c3ccco3)sc2c1	i	nt	nt	nt	nt	nt	nt	nt	nt
CC(=O)Nc1ccccc1-c1nc2ccccc2n(CC(=O)Nc2cccc(C(F)(F)F)c2)c1=O	i	nt	nt	nt	nt	nt	nt	nt	nt
CC(C)c1ccccc1Oc1c(C(F)(F)F)oc2c(CN3CCN(C)CC3)c(O)ccc2c1=O	i	nt	nt	nt	nt	nt	nt	nt	nt
COc1cccc(NC2=C(C#N)C(=O)NC(c3cccc(OC)c3O)S2)c1 (stereo not given)	i	15.8µM	i	i	?	i	?	i	i
O=C(CNC1CC1)Nc1cc(C(F)(F)F)ccc1Cl	i	7.9µM	i	i	?	i	i	i	i
O=C(NN1C(=O)/C(=C/c2ccc(O)c(O)c2)SC1=S)c1ccccc1	?	14.1µM	i	i	i	i	i	i	i
CC(=O)c1cccc(NC(=O)C(C)n2c(=O)cc(-c3ccccc3)c3c(C)nn(C)c32)c1 (stereo not given)	i	nt	nt	nt	nt	nt	nt	nt	nt
CC1CN(C(=S)NC(=O)c2ccc([N+](=O)[O-])cc2)CC(C)O1 (stereo not given)	i	20µM	i	i	5µM	i	i	i	i
CN(C)S(=O)(=O)c1cccc(-n2sc3ccccc3c2=O)c1	4µM	14µM	i	i	?	?	i	22µM	i

Source: PubChem BioAssay (National Center for Advancing Translational Sciences (NCATS))
